According to PubChem BioAssay:

test: inhibitors of PAF-induced NFkB signaling in CF airway cells, dose response, cell-based, uHTS hits, panel, cytotoxicity readout (AID 624344); conditions: CF bronchial epithelial cells, PAF-induced NFkB reporter inhibition, with PAF, run 1; at 79 µM (top of the series) unless noted

Row | Compound | inhibition [%]
1 | O=[N+]([O-])c1cc([N+](=O)[O-])c2oc(-c3ccccc3)c(Br)c2c1O | 112
2 | O=C(COC(=O)c1c2c(nc3ccccc13)CCN(Cc1ccccc1)C2)Nc1c(F)cccc1F | 79.5
3 | COc1ccccc1NS(=O)(=O)c1ccc(-c2cnc(C3CC3)o2)cc1 | 82.8
4 | CC(C)C[C@@H](CN1CCC[C@@H]1CN1C(=S)NC[C@@H]1Cc1ccc(O)cc1)N1C[C@H](Cc2ccc(O)cc2)N(CC2CCCCC2)C1=S | 105
5 | c1csc(CNc2ncnc3ccc(-c4ccoc4)cc23)c1 | 105
6 | C=CC[C@@H](CC(=O)N(CCO)Cc1ccccc1)C(=O)NC[C@H](OC(=O)[C@@H](CC=C)Cc1ccc(F)cc1)c1ccccc1 | 110
7 | CC(C)(C)S(=O)N1Cc2cc(C(=O)NCC(F)(F)F)nc(-c3cccc(-c4cccc(F)c4)c3)c2[C@@H]1CCO (stereo partly drawn) | 110
8 | Cc1ccnc(NC(=O)Cc2ccc(-c3ccccc3)cc2)c1 | 111
9 | COc1cccc(-c2ccc3ncnc(NCc4cccnc4)c3c2)c1 | 103
10 | CCOc1ccc(NCc2cc3c(C(C)(C)C)nn(-c4ccccc4)c3[nH]c2=O)cc1 | 101
11 | CCN(CC)CCNC(=O)c1ccc(NC(=O)C2CCN(c3ncnc4sc(C)c(C)c34)CC2)cc1 | 112
12 | CC(=O)Nc1ccc(S(=O)(=O)N2c3ccccc3C(C)=CC2(C)C)cc1 | 93.9
13 | CCOc1cc2c(cc1O)C(=NOC)CC1C2CCC2(C)C(O)CCC12 (stereo not drawn) | 74
14 | Cc1nc([N+](=O)[O-])c(Sc2nc3ccc([N+](=O)[O-])cc3[nH]2)n1Cc1ccccc1 | 101
15 | C[C@]12CCC(O)CC1CCC1C2CC[C@]2(C)C(c3cc(C(F)(F)F)n[nH]3)CCC12 (stereo partly drawn) | 121
16 | O=C(COc1ccc(Cl)cc1)Nc1ncc([N+](=O)[O-])s1 | 115
17 | O=C1NC(=S)N/C1=C\c1cccnc1 | 99.3
18 | CC(=O)OCCCNc1cc(Sc2ccc(Cl)cc2)c2nonc2c1[N+](=O)[O-] | 100
19 | O=C1C(=Cc2ccccc2[N+](=O)[O-])Cc2ccccc21 | 68.5
20 | O=C(Nc1cccc(Cl)c1)Nc1csc([N+](=O)[O-])c1 | 114

Row | Compound | inhibition [%]
21 | C=C1C(=O)O[C@@H]2[C@H]1CC[C@H](C)[C@]1(O)CCC(=O)[C@@]21C | 101
22 | O=C(NCCc1ccccc1)c1coc(=O)c(Br)c1 | 84
23 | O=C(OC1CCOC1=O)c1ccccc1C(=O)c1ccc(Cl)c([N+](=O)[O-])c1 (stereo not drawn) | 98.5
24 | Clc1ccc(-c2csc3ncnc(N4CCc5ccccc5C4)c23)cc1 | 103
25 | COC(=O)N1C(=O)[C@@](c2ccccc2)(C(C)C)N1C(=O)OC | 107
26 | CC(=O)N1CC(=O)N=C1SCC(=O)Nc1nc(C)c(-c2ccccc2)s1 | 62.6
27 | CC(=O)OCCN1c2ccccc2Sc2cnccc21 | 105
28 | COc1ccc(-c2cc(=O)oc3cc(OC(=O)C4CCCCC4)ccc23)cc1 | 110
29 | CC(C)(C)OC(=O)NCCCCCNC(=O)c1nc[nH]c1C(=O)NCC(=O)OCc1ccccc1 | 111
30 | N#Cc1c(-c2ccc(Cl)cc2)n(O)c2ccccc12 | 111
31 | CCCCCc1cc(O)c2c(C)cc(=O)oc2c1 | 112
32 | CC1(O)CC(c2ccc(Cl)cc2)=NN1C(=O)c1ccc(Cl)cc1 (stereo not drawn) | 109
33 | Cc1ccc(-c2cc(C(=O)N(C)Cc3cnn(C)c3C)c3cc(Br)ccc3n2)cc1 | 109
34 | Cc1nc2sc(C(N)=O)c(N)c2c2c1CCCC2 | 116
35 | Cc1c(Cl)cccc1NC(=O)COC(=O)c1c2c(nc3ccccc13)CCN(Cc1ccccc1)C2 | 72.2
36 | CC(NC(=O)OCc1ccccc1)C(=O)Oc1cc2oc(=O)cc(-c3ccccc3)c2cc1Cl (stereo not drawn) | 103
37 | COc1ccc(-c2cnc3c(NC=O)cc(-c4ccc(C(=O)N5CCOCC5)cc4)cn23)cc1OC | 106
38 | COc1cc(C2c3cc4c(cc3C3OC(=O)C2C3CO)OCO4)cc(OC)c1OC (stereo not drawn) | 91.1
39 | COc1cc(NC(=O)c2cc3ccccc3cc2OC)ccc1NC(=O)c1cccs1 | 98.1

test: as above; conditions: CF bronchial epithelial cells, PAF-induced NFkB reporter inhibition, with PAF, run 2; at 79 µM (top of the series) unless noted

Row | Compound | inhibition
40 | O=[N+]([O-])c1cc([N+](=O)[O-])c2oc(-c3ccccc3)c(Br)c2c1O | 107%
41 | O=C(COC(=O)c1c2c(nc3ccccc13)CCN(Cc1ccccc1)C2)Nc1c(F)cccc1F | 74%
42 | COc1ccccc1NS(=O)(=O)c1ccc(-c2cnc(C3CC3)o2)cc1 | 97.8%
43 | CC(C)C[C@@H](CN1CCC[C@@H]1CN1C(=S)NC[C@@H]1Cc1ccc(O)cc1)N1C[C@H](Cc2ccc(O)cc2)N(CC2CCCCC2)C1=S | 118%
44 | c1csc(CNc2ncnc3ccc(-c4ccoc4)cc23)c1 | 116%
45 | C=CC[C@@H](CC(=O)N(CCO)Cc1ccccc1)C(=O)NC[C@H](OC(=O)[C@@H](CC=C)Cc1ccc(F)cc1)c1ccccc1 | 102%
46 | CC(C)(C)S(=O)N1Cc2cc(C(=O)NCC(F)(F)F)nc(-c3cccc(-c4cccc(F)c4)c3)c2[C@@H]1CCO (stereo partly drawn) | 103%
47 | Cc1ccnc(NC(=O)Cc2ccc(-c3ccccc3)cc2)c1 | 105%
48 | COc1cccc(-c2ccc3ncnc(NCc4cccnc4)c3c2)c1 | 100%
49 | CCOc1ccc(NCc2cc3c(C(C)(C)C)nn(-c4ccccc4)c3[nH]c2=O)cc1 | 109%
50 | CCN(CC)CCNC(=O)c1ccc(NC(=O)C2CCN(c3ncnc4sc(C)c(C)c34)CC2)cc1 | 103%
51 | CC(=O)Nc1ccc(S(=O)(=O)N2c3ccccc3C(C)=CC2(C)C)cc1 | 56.4%
52 | CCOc1cc2c(cc1O)C(=NOC)CC1C2CCC2(C)C(O)CCC12 (stereo not drawn) | 94.3%
53 | Cc1nc([N+](=O)[O-])c(Sc2nc3ccc([N+](=O)[O-])cc3[nH]2)n1Cc1ccccc1 | 112%
54 | C[C@]12CCC(O)CC1CCC1C2CC[C@]2(C)C(c3cc(C(F)(F)F)n[nH]3)CCC12 (stereo partly drawn) | 99.6%
55 | O=C(COc1ccc(Cl)cc1)Nc1ncc([N+](=O)[O-])s1 | 83.3%
56 | O=C1NC(=S)N/C1=C\c1cccnc1 | 99.2%
57 | CC(=O)OCCCNc1cc(Sc2ccc(Cl)cc2)c2nonc2c1[N+](=O)[O-] | 113%
58 | O=C1C(=Cc2ccccc2[N+](=O)[O-])Cc2ccccc21 | 106%
59 | O=C(Nc1cccc(Cl)c1)Nc1csc([N+](=O)[O-])c1 | 97.5%

Row | Compound | inhibition
60 | C=C1C(=O)O[C@@H]2[C@H]1CC[C@H](C)[C@]1(O)CCC(=O)[C@@]21C | 108%
61 | O=C(NCCc1ccccc1)c1coc(=O)c(Br)c1 | 106% [at 39.5 µM]
62 | O=C(OC1CCOC1=O)c1ccccc1C(=O)c1ccc(Cl)c([N+](=O)[O-])c1 (stereo not drawn) | 105%
63 | Clc1ccc(-c2csc3ncnc(N4CCc5ccccc5C4)c23)cc1 | 112%
64 | COC(=O)N1C(=O)[C@@](c2ccccc2)(C(C)C)N1C(=O)OC | 104%
65 | CC(=O)N1CC(=O)N=C1SCC(=O)Nc1nc(C)c(-c2ccccc2)s1 | 73.4%
66 | CC(=O)OCCN1c2ccccc2Sc2cnccc21 | 109%
67 | COc1ccc(-c2cc(=O)oc3cc(OC(=O)C4CCCCC4)ccc23)cc1 | 101%
68 | CC(C)(C)OC(=O)NCCCCCNC(=O)c1nc[nH]c1C(=O)NCC(=O)OCc1ccccc1 | 101%
69 | N#Cc1c(-c2ccc(Cl)cc2)n(O)c2ccccc12 | 103%
70 | CCCCCc1cc(O)c2c(C)cc(=O)oc2c1 | 99.4%
71 | CC1(O)CC(c2ccc(Cl)cc2)=NN1C(=O)c1ccc(Cl)cc1 (stereo not drawn) | 78.5%
72 | Cc1ccc(-c2cc(C(=O)N(C)Cc3cnn(C)c3C)c3cc(Br)ccc3n2)cc1 | 102%
73 | Cc1nc2sc(C(N)=O)c(N)c2c2c1CCCC2 | 104%
74 | Cc1c(Cl)cccc1NC(=O)COC(=O)c1c2c(nc3ccccc13)CCN(Cc1ccccc1)C2 | 97.3%
75 | CC(NC(=O)OCc1ccccc1)C(=O)Oc1cc2oc(=O)cc(-c3ccccc3)c2cc1Cl (stereo not drawn) | 103%
76 | COc1ccc(-c2cnc3c(NC=O)cc(-c4ccc(C(=O)N5CCOCC5)cc4)cn23)cc1OC | 99%
77 | COc1cc(C2c3cc4c(cc3C3OC(=O)C2C3CO)OCO4)cc(OC)c1OC (stereo not drawn) | 94.7%
78 | COc1cc(NC(=O)c2cc3ccccc3cc2OC)ccc1NC(=O)c1cccs1 | 107%
